Experimental data from publication PMC4552634, “A New Set of Chemical Starting Points with Plasmodium falciparum Transmission-Blocking Potential for Antimalarial Drug Discovery” (PLoS ONE, 2015).
The whole screen tested about 13,000 compounds, of which about 3,200 (25%) showed an effect of 50% or more. Some of the results follow.

What follows are compounds tested on P. falciparum stage V gametocytes. Conditions: 48 h, 5 µM; inhibitor.
Design: BacTiter-Glo ATP luminescence viability of purified stage V gametocytes in 384-well plates, per cent inhibition versus DMSO

Question: With `Clc1cc(Nc2ncnc3sc(C#Cc4ncc[nH]4)cc23)ccc1OCc1ccccn1` [TCMDC-135429] as the compound, how does the “% Inhibition” value read?
Answer: -6.463%

Question: With `Cc1ccc(NC(=O)c2ccc3ncccc3c2)cc1OC1CCN(Cc2ccsc2)C1` (stereo not drawn) [TCMDC-133949] as the compound, how does the “% Inhibition” value read?
Answer: -9.977%

Question: With `OC(CNCCCc1ccccc1)c1cc(OCc2ccccc2)cc(OCc2ccccc2)c1` (stereo not shown) [TCMDC-132033] as the compound, how does the “% Inhibition” value read?
Answer: 38.73%

Question: Which “% Inhibition” value does the source give for `CCCCCCC(C)c1cc(O)c2c(c1)OC(=O)CC2(CC)c1ccccn1` (stereo not shown) [TCMDC-131681] here?
Answer: -3.085%

Question: For `NC(N)=NN=C1C=Cc2cccc3cccc1c23` [TCMDC-137662], which “% Inhibition” value is on record?
Answer: -87.82%

Question: `N#Cc1c(N2CCN(c3ccc(F)cc3)CC2)nc(N)c2c(N)nc3c(c12)CC(=O)N3C1CC1` [TCMDC-124490] was tested. Which “% Inhibition” value did it give?
Answer: 43.84%

Question: For `COc1ccc(-c2cccc(NC(=O)c3ccc(C#N)cc3)c2)cc1CNC(C)C` [TCMDC-132610], which “% Inhibition” value is on record?
Answer: 13.1%

Question: With `O=C(CN1CCC2(CCC1=O)CC(=O)c1ccccc1O2)NCCN1CCOCC1` (stereo not shown) [TCMDC-133148] as the compound, how does the “% Inhibition” value read?
Answer: 11.41%

Question: For `N#Cc1ccc(CNCCCCCCNCc2ccc(C#N)c3ccccc23)c2ccccc12` [TCMDC-137849], which “% Inhibition” value is on record?
Answer: 40.84%

Question: Which “% Inhibition” value does the source give for `O=C(c1ccc(-c2ccc(-c3nc4cc(C(F)(F)F)ccc4[nH]3)s2)cc1)N1CCN(CCc2ccccc2)CC1` [TCMDC-132482] here?
Answer: 3.451%

Question: How did the “% Inhibition” value turn out when `CCc1ccc(OCc2ccccc2C(=O)Nc2ccc3nc(C)cc(N)c3c2)cc1` [TCMDC-125882] was run?
Answer: 102.8%

Question: With `COc1c(C2CCN(CCCCNC(=O)c3ccc(-c4ccc(NC(=O)C(F)(F)F)cc4)cc3)CC2)ccc2c1CCCC2` [TCMDC-134380] as the compound, how does the “% Inhibition” value read?
Answer: 96.81%

Question: Which “% Inhibition” value does the source give for `Cc1ccccc1C1CCN(C2CCC(NC(=O)/C=C/c3ccc(C(F)(F)F)cc3)CC2)CC1` (stereo not drawn) [TCMDC-133511] here?
Answer: -86.18%

Question: With `COc1ccc2nccc([C@@H](O)CN3CCC(NC(=O)C(=Cc4ccc(C#N)cc4)c4ccc(-c5ccccc5)cc4)CC3)c2c1` [TCMDC-141112] as the compound, how does the “% Inhibition” value read?
Answer: -10.17%

Question: `O=C(Cc1ccc(F)cc1)NC1CCN(c2ccnc3cc(Cl)ccc23)C1` (stereo not drawn) [TCMDC-133668] was tested. Which “% Inhibition” value did it give?
Answer: 7.133%

Question: With `COc1ccc2nccc([C@@H](O)CN3CCC(NC(=O)/C(=C/c4ccccc4)c4ccc(-c5ccccc5)cc4)CC3)c2c1` [TCMDC-141115] as the compound, how does the “% Inhibition” value read?
Answer: 0.831%

Question: With `CC(=O)N(C)c1cccc(C(=O)Nc2cccc(-c3ccc(-c4nc5ccc(C(F)(F)F)cc5[nH]4)cc3)c2)c1` [TCMDC-137073] as the compound, how does the “% Inhibition” value read?
Answer: 81.14%

Question: `CC(C)CCNCC(O)Cn1c2ccc(Cl)cc2c2cc(Cl)ccc21` (stereo not shown) [TCMDC-125673] was tested. Which “% Inhibition” value did it give?
Answer: 69.1%

Question: With `COc1cc(C(=O)N2COCC(CCCN3CCC(N4CCCC4)CC3)(c3ccc(Cl)c(Cl)c3)C2)cc(OC)c1OC` (stereo not drawn) [TCMDC-141758] as the compound, how does the “% Inhibition” value read?
Answer: 14.16%

Question: With `Cc1nc(Nc2ccc(C)c(Cl)c2)c2c(C)noc2n1` [TCMDC-125162] as the compound, how does the “% Inhibition” value read?
Answer: 15.95%

Question: For `COc1ccc(-c2cccc(NC(=O)c3cccc(Cl)c3)c2)cc1CN1CCNCC1` [TCMDC-132613], which “% Inhibition” value is on record?
Answer: 106.1%

Question: Which “% Inhibition” value does the source give for `O=[N+]([O-])c1cccc(CNCC2CCN(CC3CCCCC3)CC2)c1` [TCMDC-139468] here?
Answer: 9.865%

Question: How did the “% Inhibition” value turn out when `Cc1ccc(C2CCN(CCCCNC(=O)c3ccc(-c4ccc(C#N)cc4)cc3)CC2)c(O)c1` [TCMDC-138658] was run?
Answer: -70.86%

Question: Which “% Inhibition” value does the source give for `CC(=O)c1c[nH]c2ccc(/C=C/C(=O)NC3CCC(CCN4CCc5ccc(C#N)cc5CC4)CC3)cc12` (stereo not shown) [TCMDC-139781] here?
Answer: 8.041%

Question: For `N#Cc1ccnc(-c2ccc(CNC3CCN(CC4Cn5c(=O)ccc6ccc(F)c4c65)CC3)cc2)c1` (stereo not shown) [TCMDC-134408], which “% Inhibition” value is on record?
Answer: -28.26%

Question: `CC(C)(C)c1cc(CN2CCN(Cc3ccccc3)CC2)cc(C(C)(C)C)c1O` [TCMDC-125537] was tested. Which “% Inhibition” value did it give?
Answer: -7.705%

Question: Which “% Inhibition” value does the source give for `CCO[C@H]1CN[C@H](C#Cc2cc3c(Nc4ccc(OCc5cccc(F)c5)c(Cl)c4)ncnc3s2)C1` [TCMDC-135170] here?
Answer: 22.02%

Question: How did the “% Inhibition” value turn out when `COc1cc(CNC[C@@H](O)[C@H](Cc2ccccc2)NC(=O)c2cc(C3CCCC3)cc(N3CCCC3=O)c2)cc(OC)c1` [TCMDC-134558] was run?
Answer: -9.273%

Question: For `Cc1[nH]c(C)c(-c2ccc(-c3ccc(C(F)(F)F)cc3C(F)(F)F)nc2)c(=O)c1Br` [TCMDC-136013], which “% Inhibition” value is on record?
Answer: 70.39%

Question: For `NC(=O)c1sc(-n2cnc3ccccc32)cc1OCc1ccccc1[N+](=O)[O-]` [TCMDC-134488], which “% Inhibition” value is on record?
Answer: 13.6%

Question: How did the “% Inhibition” value turn out when `Nc1nc2c(ncn2COC2COP(=O)(O)OC2)c(=O)[nH]1` (stereo not drawn) [TCMDC-138021] was run?
Answer: 10.06%

Question: With `CCNc1cc(C(=O)N[C@@H](Cc2ccccc2)[C@H](O)CNC2C3CC4CC(C3)CC2C4)cc(N2CCCCS2(=O)=O)c1` (stereo partly drawn) [TCMDC-135424] as the compound, how does the “% Inhibition” value read?
Answer: 38.6%

Question: `Cc1cccc(NC(=O)NC2CCN(CCCCCNC(=O)/C=C/c3ccc(Cl)c(Cl)c3)CC2)c1` [TCMDC-135702] was tested. Which “% Inhibition” value did it give?
Answer: -17.93%

Question: For `CN(C)c1ccc(-c2nnc(Sc3ccc(C#N)c([N+](=O)[O-])c3)n2Cc2ccco2)cc1` [TCMDC-135611], which “% Inhibition” value is on record?
Answer: 2.069%

Question: How did the “% Inhibition” value turn out when `N#Cc1ccc(CNCCCCCCCNCc2ccc(-c3ccccc3)cc2)cc1` [TCMDC-140407] was run?
Answer: 71.46%

Question: How did the “% Inhibition” value turn out when `CC(=NN=C(N)N)c1ccc2c(ccc3ccccc32)c1` [TCMDC-137669] was run?
Answer: 96.96%

Question: `CNC(=O)c1cnc(Nc2ccc(N3CCN(C)CC3)c(C)c2)nc1NC` [TCMDC-134162] was tested. Which “% Inhibition” value did it give?
Answer: 36.76%

Question: With `O=C(Nc1ccc(Oc2ccccc2)cc1)N(Cc1ccc(-c2ccc(CN3CCNCC3)cc2)cc1)C1CCN(Cc2ccccc2)CC1` [TCMDC-139653] as the compound, how does the “% Inhibition” value read?
Answer: 106.3%

Question: Which “% Inhibition” value does the source give for `O=C(Nc1cccc(N2CCC(NCCCn3ccnc3)CC2)c1)c1cccc(C(F)(F)F)c1` [TCMDC-124663] here?
Answer: 36.86%

Question: With `Cc1cc(Cl)ccc1OC(C)C(=O)N1CCc2ccccc21` (stereo not shown) [TCMDC-123620] as the compound, how does the “% Inhibition” value read?
Answer: -14.46%

Question: How did the “% Inhibition” value turn out when `Cc1cc2nc(-c3ccc(/C=C/C(=O)NCc4ccc(Cl)c(Cl)c4)cc3)[nH]c2cc1C` [TCMDC-140437] was run?
Answer: 1.168%

Question: `Cc1ccc(CN2CCCN(Cc3cccc(NC(=O)c4cc5ccccc5s4)c3)CC2)cc1C` [TCMDC-141879] was tested. Which “% Inhibition” value did it give?
Answer: 80.31%

Question: `COc1ccc(-n2ccnc2SCC(=O)Nc2cc(C)ccc2C)c(OC)c1` [TCMDC-123824] was tested. Which “% Inhibition” value did it give?
Answer: -3.768%
